Measured values from PubChem BioAssay (NCATS).
Inconclusive results are not listed. Activity calls are given as the source filed them. Unless noted, the call rests on the fitted dose curve; in most records, active means well fitted curve in the direction sought with a large enough effect; inconclusive means small, poorly fitted or top-dose-only effect, or another doubt; inactive means no such curve, though single readings can be large; an effect the other way counts as inactive or inconclusive.

Columns and labels:
Es-2 = assay: Primary qHTS to identify gynecologic anti-cancer compounds using libraries of approved drugs and bioactive compounds (AID 1345084); conditions: Gynecologic cancer cell panel viability, ATPlite luminescence, 48 h; series mostly up to 57.5 µM; further: nearly all actives have a fitted effect of over 55% in size; further: potency means the concentration at half of the fitted maximal effect
Outline: (§1)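 Five-point cytotoxicity, 48 h drug exposure at 37 C, 5% CO2, on cells seeded 16 h beforehand. ATP content read by ATPlite luminescence.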

HeLa = assay: as above; conditions: Gynecologic cancer cell panel viability, ATPlite luminescence, 48 h; series mostly up to 57.5 µM
Outline: as §1

Hek293T = assay: as above; conditions: Gynecologic cancer cell panel viability, ATPlite luminescence, 48 h, control line for the selectivity index; series mostly up to 57.5 µM
Outline: as §1

JEG-3 = assay: as above; conditions: Gynecologic cancer cell panel viability, ATPlite luminescence, 48 h; series mostly up to 57.5 µM
Outline: as §1

OV90 = assay: as above; conditions: Gynecologic cancer cell panel viability, ATPlite luminescence, 48 h; series mostly up to 57.5 µM
Outline: as §1

PA-1 = assay: as above; conditions: Gynecologic cancer cell panel viability, ATPlite luminescence, 48 h; series mostly up to 57.5 µM
Outline: as §1

Tov-21-G = assay: as above; conditions: Gynecologic cancer cell panel viability, ATPlite luminescence, 48 h; series mostly up to 57.5 µM
Outline: as §1

Tov112D = assay: as above; conditions: Gynecologic cancer cell panel viability, ATPlite luminescence, 48 h; series mostly up to 57.5 µM
Outline: as §1

[1] = Drug repurposing screens with cells derived from glioblastoma tumor samples (AID 1345199); conditions: GBM patient neurospheres viability, ATP luminescence, 48 h; further: nearly all actives have a fitted effect of over 40% in size; further: potency means the concentration at half of the fitted maximal effect; on activity, negative = cell killing: on the % scale 0 is the no-effect control and ±100 the full control effect
Outline: (§2)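 Primary testing used CD133+ neurospheres from four GBM patients, seven concentrations, 48 h exposure and ATP-based viability; confirmation added three slower-growing patient lines.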

astro = assay: as above; conditions: viability, ATP luminescence, 48 h; series mostly up to 45.9 µM
Outline: as §2

SKOV3 = assay: Primary qHTS to identify gynecologic anti-cancer compounds using libraries of approved drugs and bioactive compounds (AID 1345084); conditions: Gynecologic cancer cell panel viability, ATPlite luminescence, 48 h; series mostly up to 57.5 µM; further: nearly all actives have a fitted effect of over 55% in size; further: potency means the concentration at half of the fitted maximal effect
Outline: as §1

[2] = target: Nuclear receptor subfamily 1 group I member 2 (Rattus norvegicus) (UniProt Q9R1A7); assay: qHTS assay for small molecule activators of the rat pregnane X receptor (rPXR) signaling pathway (AID 651751; call rule not given here; further: 0% is about no effect); conditions: rPXR reporter cells, luciferase (One-Glo), 24 h
[3] = qHTS assay to identify inhibitors of the type 1 interferon - major histocompatibility complex class I in skeletal muscle: Counter screen cell viability and HiBit confirmation (AID 1347412); conditions: iHSKM muscle cells + IFN-b, HiBiT or CellTiter-Glo, 24 h; further: potency means the concentration at half of the fitted maximal effect; nearly all actives have a fitted effect of over 60% in size
Outline: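 After 24 h with human IFN-beta (4 ng/ml) and compound titrations (top 46 uM final, 1:3, 12 points), HLA-B HiBit myoblasts were lysed for either Nano-Glo HiBiT luminescence or CellTiter Glo viability on paired plates.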

[4] = at 45.9 µM (top of the series), tumour line B
[5] = at 45.9 µM (top of the series), tumour line D
[6] = at 46.1 µM (top of the series), tumour line C
[7] = at 20 µM (top of the series), tumour line C
[8] = at 21.2 µM (top of the series), tumour line B
[9] = at 21.2 µM (top of the series), tumour line D
[10] = at 21.3 µM (top of the series), tumour line A
[11] = at 46 µM (top of the series), tumour line A

Sequence of Nuclear receptor subfamily 1 group I member 2 (Rattus norvegicus) (Q9R1A7 whole entry, looked up): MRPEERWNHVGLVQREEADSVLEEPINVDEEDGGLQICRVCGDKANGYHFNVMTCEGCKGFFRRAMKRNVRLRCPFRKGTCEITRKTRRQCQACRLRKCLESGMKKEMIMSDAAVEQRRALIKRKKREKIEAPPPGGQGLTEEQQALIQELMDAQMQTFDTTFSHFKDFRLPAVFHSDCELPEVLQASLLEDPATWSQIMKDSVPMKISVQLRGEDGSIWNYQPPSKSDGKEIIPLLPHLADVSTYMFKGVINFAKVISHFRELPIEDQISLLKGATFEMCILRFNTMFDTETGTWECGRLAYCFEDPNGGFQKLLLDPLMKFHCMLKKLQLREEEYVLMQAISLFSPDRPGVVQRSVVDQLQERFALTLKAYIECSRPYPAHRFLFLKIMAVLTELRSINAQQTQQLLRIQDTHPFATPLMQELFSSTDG

c1ccc2c(c1)CCCC2C1=NCCN1 (configuration not stated)
inactive: Potency (Es-2) | Potency (HeLa) | Potency (Hek293T) | Potency (JEG-3) | Potency (OV90) | Potency (PA-1) | Potency (Tov-21-G) | Potency (Tov112D) | activity, negative = cell killing [1, 4] 0.679% | activity, negative = cell killing [1, 5] 3.62% | activity, negative = cell killing [1, 6] -14.8%

Cc1nc2ccccn2c(=O)c1CCN1CCC(C(=O)c2ccc(F)cc2)CC1
inactive: Potency (Es-2) | Potency (HeLa) | Potency (Hek293T) | Potency (JEG-3) | Potency (OV90) | Potency (PA-1) | Potency (Tov-21-G) | Potency (Tov112D) | activity, negative = cell killing [1, 4] -22.2% | Potency (astro)
active: Potency ([1]; tumour line A) 6.31 µM

CNC1(C)C2CCC(C2)C1(C)C (configuration not stated)
inactive: Potency (Es-2) | Potency (HeLa) | Potency (Hek293T) | Potency (JEG-3) | Potency (OV90) | Potency (PA-1) | Potency (Tov-21-G) | Potency (Tov112D) | activity, negative = cell killing [1, 4] 1.71% | activity, negative = cell killing [1, 5] 0.479% | activity, negative = cell killing [1, 6] 3.06% | Potency (astro)

C[C@]12CCC(=O)C=C1CC[C@@H]1[C@@H]2CC[C@@]2(C)[C@H]1CC[C@]2(O)C(=O)CO
inactive: Potency (Es-2) | Potency (HeLa) | Potency (Hek293T) | Potency (JEG-3) | Potency (OV90) | Potency (PA-1) | Potency (SKOV3) | Potency (Tov-21-G) | Potency (Tov112D) | activity, negative = cell killing [1, 4] -14.7% | activity, negative = cell killing [1, 5] 0.984% | activity, negative = cell killing [1, 6] -72.8% | Potency (astro)

COc1ccc2c(c1OC)C(=O)O[C@@H]2[C@H]1c2c(cc3c(c2OC)OCO3)CCN1C
inactive: Potency (Es-2) | Potency (HeLa) | Potency (Hek293T) | Potency (JEG-3) | Potency (OV90) | Potency (PA-1) | Potency (Tov-21-G) | Potency (Tov112D) | activity, negative = cell killing [1, 4] -11.4% | activity, negative = cell killing [1, 5] -14.1% | activity, negative = cell killing [1, 6] 1.26%

OC(CCN1CCCCC1)(c1ccccc1)C1CCCCC1 (configuration not stated)
inactive: Potency (Es-2) | Potency (HeLa) | Potency (Hek293T) | Potency (JEG-3) | Potency (PA-1) | Potency (SKOV3) | Potency (Tov-21-G) | Potency (Tov112D) | activity, negative = cell killing [1, 4] -11.3% | activity, negative = cell killing [1, 6] -28%

CNCCC(Oc1ccccc1OC)c1ccccc1 (configuration not stated)
active: Potency ([1]; tumour line A) 12.6 µM
inactive: Potency (Es-2) | Potency (HeLa) | Potency (Hek293T) | Potency (JEG-3) | Potency (PA-1) | Potency (SKOV3) | Potency (Tov-21-G) | Potency (Tov112D) | activity, negative = cell killing [1, 4] -10.4% | activity, negative = cell killing [1, 5] -19.1% | activity, negative = cell killing [1, 6] -16.2%

CCn1nc(C(=O)O)c(=O)c2cc3c(cc21)OCO3
inactive: Potency (Es-2) | Potency (HeLa) | Potency (Hek293T) | Potency (JEG-3) | Potency (OV90) | Potency (PA-1) | Potency (Tov-21-G) | Potency (Tov112D) | activity, negative = cell killing [1, 7] -1.32% | activity, negative = cell killing [1, 8] -10.1% | activity, negative = cell killing [1, 9] -5.8% | activity, negative = cell killing [1, 10] -22.7%

Cc1ccc(S(=O)(=O)NC(=O)NN2CCCCCC2)cc1
inactive: Potency (Es-2) | Potency (HeLa) | Potency (Hek293T) | Potency (JEG-3) | Potency (OV90) | Potency (PA-1) | Potency (SKOV3) | Potency (Tov-21-G) | Potency (Tov112D) | activity, negative = cell killing [1, 4] 5.62% | activity, negative = cell killing [1, 5] 15.6% | activity, negative = cell killing [1, 11] -3.14% | activity, negative = cell killing [1, 6] -5.87% | max response [2] 0.57%

O=C(O)CP(=O)(O)O
inactive: Potency (Es-2) | Potency (HeLa) | Potency (Hek293T) | Potency (JEG-3) | Potency (OV90) | Potency (SKOV3) | Potency (Tov-21-G) | Potency (Tov112D) | activity, negative = cell killing [1, 4] -17.9% | activity, negative = cell killing [1, 5] 13.7% | activity, negative = cell killing [1, 11] -25.2% | activity, negative = cell killing [1, 6] -15.6%

CCCN(CCC)CCc1cccc2c1CC(=O)N2
inactive: Potency (Es-2) | Potency (HeLa) | Potency (Hek293T) | Potency (JEG-3) | Potency (OV90) | Potency (PA-1) | Potency (SKOV3) | Potency (Tov-21-G) | Potency (Tov112D) | activity, negative = cell killing [1, 4] -4.59% | activity, negative = cell killing [1, 5] 4.33% | activity, negative = cell killing [1, 6] 2.12% | Potency (astro)

CC[N+](C)(C)c1cccc(O)c1
inactive: activity, negative = cell killing [1, 10] -22.7%

CC(C)(C)c1ccc(C(=O)CCCN2CCC(OC(c3ccccc3)c3ccccc3)CC2)cc1
active: Potency ([1]; tumour line B) 25.1 µM | Potency ([1]; tumour line D) 5.01 µM

C[n+]1cc2c3c(ccc2c2ccc4cc5c(cc4c21)OCO5)OCO3
active: Potency ([3]; HiBiT) 1.11 µM | Potency ([3]; Viability) 2.22 µM

C(=C\c1ccccc1)/CN1CCN(C(c2ccccc2)c2ccccc2)CC1
active: Potency ([1]; tumour line A) 7.08 µM
inactive: Potency (Es-2) | Potency (Hek293T) | Potency (JEG-3) | Potency (OV90) | Potency (PA-1) | Potency (Tov-21-G) | Potency (Tov112D) | activity, negative = cell killing [1, 7] -1.05% | activity, negative = cell killing [1, 8] -13.5% | activity, negative = cell killing [1, 9] -14% | Potency (astro)

CC(C)COCC(CN(Cc1ccccc1)c1ccccc1)N1CCCC1 (configuration not stated)
inactive: Potency (Es-2) | Potency (Tov-21-G) | activity, negative = cell killing [1, 6] -7.32%
active: Potency (OV90) 25.1 µM | Potency ([1]; tumour line A) 11.2 µM | Potency ([1]; tumour line D) 11.2 µM | Potency (astro) 35.5 µM

Cc1nc2sccn2c(=O)c1CCN1CCC(=C(c2ccc(F)cc2)c2ccc(F)cc2)CC1
active: Potency (astro) 20 µM
inactive: Potency (Es-2) | Potency (Hek293T) | Potency (JEG-3) | Potency (PA-1) | Potency (SKOV3) | Potency (Tov-21-G) | Potency (Tov112D)

COC(=O)C1=C(C)NC(C)=C(C(=O)OC(C)(C)CN(C)CCC(c2ccccc2)c2ccccc2)C1c1cccc([N+](=O)[O-])c1 (configuration not stated)
active: Potency ([1]; tumour line A) 2 µM | Potency ([1]; tumour line C) 5.8 µM | Potency ([1]; tumour line D) 5.01 µM
inactive: Potency (Es-2) | Potency (Hek293T) | Potency (JEG-3) | Potency (OV90) | Potency (PA-1) | Potency (Tov-21-G) | Potency (Tov112D)

C=CCc1ccccc1OCC(O)CNC(C)C (configuration not stated)
inactive: Potency (Es-2) | Potency (Hek293T) | Potency (JEG-3) | Potency (OV90) | Potency (PA-1) | Potency (SKOV3) | Potency (Tov-21-G) | Potency (Tov112D) | activity, negative = cell killing [1, 4] -18% | activity, negative = cell killing [1, 5] -4.74% | activity, negative = cell killing [1, 6] -6.66% | Potency (astro)

CN1CCN(C2=Nc3ccccc3Oc3ccc(Cl)cc32)CC1
inactive: Potency (Es-2) | Potency (Hek293T) | Potency (JEG-3) | Potency (PA-1) | Potency (SKOV3) | Potency (Tov-21-G) | Potency (Tov112D) | activity, negative = cell killing [1, 7] -15.4% | activity, negative = cell killing [1, 8] -17.3% | activity, negative = cell killing [1, 9] -18.3%
active: Potency ([1]; tumour line A) 12.6 µM

CN(C)[C@@H]1C(=O)C(C(N)=O)=C(O)[C@@]2(O)C(=O)C3=C(O)c4c(O)ccc(Cl)c4[C@@H](O)[C@H]3C[C@@H]12
inactive: Potency (Es-2) | Potency (Hek293T) | Potency (JEG-3) | Potency (OV90) | Potency (PA-1) | Potency (SKOV3) | Potency (Tov-21-G) | Potency (Tov112D) | activity, negative = cell killing [1, 4] -11.7% | activity, negative = cell killing [1, 5] -27% | activity, negative = cell killing [1, 6] -29.4% | Potency (astro)

CCN1CCc2nc(N)oc2CC1
inactive: Potency (Es-2) | Potency (Hek293T) | Potency (JEG-3) | Potency (OV90) | Potency (PA-1) | Potency (Tov-21-G) | Potency (Tov112D) | activity, negative = cell killing [1, 4] -14.6% | activity, negative = cell killing [1, 5] -6.92% | activity, negative = cell killing [1, 6] -18.3% | Potency (astro)

CCOC(=O)C1=C(C)NC(C)=C(C(=O)OC)C1c1cccc(Cl)c1Cl (configuration not stated)
inactive: Potency (Es-2) | Potency (Hek293T) | Potency (JEG-3) | Potency (OV90) | Potency (PA-1) | Potency (SKOV3) | Potency (Tov-21-G) | Potency (Tov112D) | activity, negative = cell killing [1, 4] -16.5% | Potency (astro)
active: Potency ([1]; tumour line A) 12.6 µM

OCCN1CCN(CC/C=C2/c3ccccc3Sc3ccc(C(F)(F)F)cc32)CC1
active: Potency (OV90) 10 µM | Potency ([1]; tumour line A) 2 µM
inactive: Potency (HeLa) | Potency (JEG-3) | Potency (Tov-21-G) | Potency (Tov112D) | activity, negative = cell killing [1, 6] -15%
